PubChem BioAssay AID1159580 (chemical genetic matrix, 2015)
Screen size: about 5,500 compounds; about 2,000 (36%) were called active. Not shown: some 18% with an inconclusive outcome. No stated cut-off is given here; in the data, active means normalized growth mostly below about 0.91 (no sharp cut-off); inconclusive means no clear call, values can overlap the other calls; inactive means mostly above about 0.92. Some of the results follow.

Experiment: chemical genetic growth profiling, strain panel (AID 1159580);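 further: tested at 20 µM; growth read once vehicle control cultures reached saturation at 30 °C; 1 = growth at the plate median or of vehicle wells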
Conditions: growth OD

Measured: normalized growth

NC(=O)NO
inactive: S. cerevisiae deletion strains, locus YJR066W, strain TOR1, stronger effect = lower value 0.931 | S. cerevisiae deletion strains, locus YKL009W, strain mrt4, stronger effect = lower value 0.998 | S. cerevisiae deletion strains, locus YKL068W, stronger effect = lower value 0.997 | S. cerevisiae deletion strains, locus YKL085W, strain MDH1 (second series), stronger effect = lower value 0.989 | S. cerevisiae deletion strains, locus YKL085W, strain MDH1, stronger effect = lower value 0.989 | S. cerevisiae deletion strains, locus YKL160W, strain elf1, stronger effect = lower value 1.03 | S. cerevisiae deletion strains, locus YKL190W, strain CNB1, stronger effect = lower value 1.01 | S. cerevisiae deletion strains, locus YKR001C, strain vps1, stronger effect = lower value 0.992 | S. cerevisiae deletion strains, locus YKR026C, strain gcn3, stronger effect = lower value 1.02 | S. cerevisiae deletion strains, locus YKR091W, strain srl3, stronger effect = lower value 1.01 | S. cerevisiae deletion strains, locus YLL001W, strain dnm1, stronger effect = lower value 1.01 | S. cerevisiae deletion strains, locus YLL026W, stronger effect = lower value 1.02 | S. cerevisiae deletion strains, locus YLL041C, strain sdh2, stronger effect = lower value 1.02 | S. cerevisiae deletion strains, locus YLR027C, strain aat2, stronger effect = lower value 1.03 | S. cerevisiae deletion strains, locus YLR039C, strain RIC1, stronger effect = lower value 1 | S. cerevisiae deletion strains, locus YLR058C, strain SHM2, stronger effect = lower value 1.01 | S. cerevisiae deletion strains, locus YLR102C, strain apc9, stronger effect = lower value 1 | S. cerevisiae deletion strains, locus YLR113W, strain HOG1, stronger effect = lower value 0.951 | S. cerevisiae deletion strains, locus YLR221C, strain rsa3, stronger effect = lower value 1.01 | S. cerevisiae deletion strains, locus YLR258W, strain gsy2, stronger effect = lower value 1.02 | S. cerevisiae deletion strains, locus YLR262C, strain YPT6 (second series), stronger effect = lower value 1 | S. cerevisiae deletion strains, locus YLR262C, strain YPT6, stronger effect = lower value 0.993 | S. cerevisiae deletion strains, locus YLR268W, strain sec22, stronger effect = lower value 0.998 | S. cerevisiae deletion strains, locus YLR320W, strain mms22, stronger effect = lower value 1.02 | S. cerevisiae deletion strains, locus YLR330W, strain CHS5, stronger effect = lower value 1.01 | S. cerevisiae deletion strains, locus YLR342W, strain FKS1 (second series), stronger effect = lower value 1 | S. cerevisiae deletion strains, locus YLR342W, strain FKS1, stronger effect = lower value 1.02 | S. cerevisiae deletion strains, locus YLR357W, strain rsc2, stronger effect = lower value 0.994 | S. cerevisiae deletion strains, locus YLR370C, strain arc18, stronger effect = lower value 1.03 | S. cerevisiae deletion strains, locus YLR371W, strain rom2, stronger effect = lower value 0.997 | S. cerevisiae deletion strains, locus YLR384C, strain iki3, stronger effect = lower value 1.02 | S. cerevisiae deletion strains, locus YLR418C, strain cdc73, stronger effect = lower value 0.97 | S. cerevisiae deletion strains, locus YML016C, strain PPZ1, stronger effect = lower value 1 | S. cerevisiae deletion strains, locus YML032C, strain rad52, stronger effect = lower value 0.984 | S. cerevisiae deletion strains, locus YML120C, strain ndi1, stronger effect = lower value 0.997 | S. cerevisiae deletion strains, locus YML124C, strain tub3, stronger effect = lower value 0.993 | S. cerevisiae deletion strains, locus YMR058W, strain fet3, stronger effect = lower value 1.06 | S. cerevisiae deletion strains, locus YMR078C, strain ctf18, stronger effect = lower value 0.999 | S. cerevisiae deletion strains, locus YMR125W, strain sto1, stronger effect = lower value 1.02 | S. cerevisiae deletion strains, locus YMR129W, stronger effect = lower value 1.02 | S. cerevisiae deletion strains, locus YMR205C, strain PFK2, stronger effect = lower value 1.03 | S. cerevisiae deletion strains, locus YMR223W, strain ubp8, stronger effect = lower value 0.994 | S. cerevisiae deletion strains, locus YMR231W, strain pep5, stronger effect = lower value 1.03 | S. cerevisiae deletion strains, locus YMR263W, strain SAP30, stronger effect = lower value 1.01 | S. cerevisiae deletion strains, locus YMR307W, strain GAS1, stronger effect = lower value 1.03 | S. cerevisiae deletion strains, locus YNL067W, strain RPL9B, stronger effect = lower value 1 | S. cerevisiae deletion strains, locus YNL071W, strain lat1, stronger effect = lower value 1.02 | S. cerevisiae deletion strains, locus YNL128W, strain TEP1, stronger effect = lower value 1.02 | S. cerevisiae deletion strains, locus YNL153C, strain GIM3, stronger effect = lower value 0.994 | S. cerevisiae deletion strains, locus YNL183C, strain NPR1, stronger effect = lower value 0.945 | S. cerevisiae deletion strains, locus YNL209W, strain ssb2, stronger effect = lower value 1.02 | S. cerevisiae deletion strains, locus YNL224C, strain SQS1, stronger effect = lower value 0.99 | S. cerevisiae deletion strains, locus YNL233W, strain BNI4, stronger effect = lower value 1.01 | S. cerevisiae deletion strains, locus YNL248C, strain rpa49, stronger effect = lower value 1.03 | S. cerevisiae deletion strains, locus YNL250W, strain rad50, stronger effect = lower value 0.996 | S. cerevisiae deletion strains, locus YNL271C, strain bni1, stronger effect = lower value 0.999 | S. cerevisiae deletion strains, locus YNL298W, strain CLA4, stronger effect = lower value 0.997 | S. cerevisiae deletion strains, locus YNL307C, strain MCK1, stronger effect = lower value 1 | S. cerevisiae deletion strains, locus YNL322C, strain KRE1 (second series), stronger effect = lower value 1.03 | S. cerevisiae deletion strains, locus YNR049C, strain mso1, stronger effect = lower value 1.01 | S. cerevisiae deletion strains, locus YNR052C, strain pop2, stronger effect = lower value 1.01 | S. cerevisiae deletion strains, locus YOL006C, strain TOP1, stronger effect = lower value 0.967 | S. cerevisiae deletion strains, locus YOL012C, strain htz1 0.591 | S. cerevisiae deletion strains, locus YOL147C, strain pex11, stronger effect = lower value 1 | S. cerevisiae deletion strains, locus YOR001W, strain rrp6, stronger effect = lower value 1.01 | S. cerevisiae deletion strains, locus YOR061W, strain CKA2, stronger effect = lower value 1.01 | S. cerevisiae deletion strains, locus YOR069W, strain VPS5, stronger effect = lower value 1.01 | S. cerevisiae deletion strains, locus YOR070C, strain gyp1, stronger effect = lower value 1.02 | S. cerevisiae deletion strains, locus YOR080W, strain dia2, stronger effect = lower value 1.03 | S. cerevisiae deletion strains, locus YOR083W, strain WHI5 (second series), stronger effect = lower value 0.997 | S. cerevisiae deletion strains, locus YOR083W, strain WHI5, stronger effect = lower value 0.993 | S. cerevisiae deletion strains, locus YOR106W, strain vam3, stronger effect = lower value 1.02 | S. cerevisiae deletion strains, locus YOR136W, strain idh2, stronger effect = lower value 0.991 | S. cerevisiae deletion strains, locus YOR144C, strain elg1, stronger effect = lower value 0.998 | S. cerevisiae deletion strains, locus YOR184W, strain ser1, stronger effect = lower value 0.993 | S. cerevisiae deletion strains, locus YOR231W, strain MKK1, stronger effect = lower value 0.967 | S. cerevisiae deletion strains, locus YOR265W, strain rbl2, stronger effect = lower value 1.02 | S. cerevisiae deletion strains, locus YOR270C, strain vph1, stronger effect = lower value 1.05 | S. cerevisiae deletion strains, locus YOR290C, strain snf2, stronger effect = lower value 1.02 | S. cerevisiae deletion strains, locus YOR316C, strain cot1, stronger effect = lower value 1.01 | S. cerevisiae deletion strains, locus YPL051W, strain arl3, stronger effect = lower value 1.03 | S. cerevisiae deletion strains, locus YPL078C, strain atp4, stronger effect = lower value 1.03 | S. cerevisiae deletion strains, locus YPL106C, strain sse1, stronger effect = lower value 0.984 | S. cerevisiae deletion strains, locus YPL240C, strain hsp82, stronger effect = lower value 1.01 | S. cerevisiae deletion strains, locus YPL241C, strain CIN2, stronger effect = lower value 1.01 | S. cerevisiae deletion strains, locus YPL256C, strain CLN2, stronger effect = lower value 0.954 | S. cerevisiae deletion strains, locus YPR119W, strain clb2, stronger effect = lower value 0.993 | S. cerevisiae deletion strains, locus YPR141C, strain kar3, stronger effect = lower value 0.99 | S. cerevisiae deletion strains, locus YPR163C, strain tif3, stronger effect = lower value 1 | S. cerevisiae deletion strains, locus YPR167C, strain met16, stronger effect = lower value 0.996 | S. cerevisiae deletion strains, strain wtn01, stronger effect = lower value 0.995 | S. cerevisiae strains, strain wild type, stronger effect = lower value 1
